For 33 compounds, inhibition results are on record in PubChem BioAssay AID2061166 (Soto Lab, Mitchell Center for Alzheimers Disease and …, 2025).

Unmarked numbers belong to inactive results. Calls of active or inactive are those of the source.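 How the source made its calls: active means mean tau seeding fluorescence area under 1% of vehicle, meaning inhibition above a set limit; inactive means the rest.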

For this assay, the target named is Microtubule-associated protein tau (Homo sapiens) (UniProt P10636). Briefly: inhibitors of seeded tau aggregation, primary screen, biochemical, seed amplification, ThT fluorescence (AID 2061166). The conditions noted are these: Recombinant tau seeded by AD brain, ThT fluorescence AUC; at 100 µM; active compounds read high.
Sequence of Microtubule-associated protein tau (Homo sapiens) (P10636 whole entry, looked up): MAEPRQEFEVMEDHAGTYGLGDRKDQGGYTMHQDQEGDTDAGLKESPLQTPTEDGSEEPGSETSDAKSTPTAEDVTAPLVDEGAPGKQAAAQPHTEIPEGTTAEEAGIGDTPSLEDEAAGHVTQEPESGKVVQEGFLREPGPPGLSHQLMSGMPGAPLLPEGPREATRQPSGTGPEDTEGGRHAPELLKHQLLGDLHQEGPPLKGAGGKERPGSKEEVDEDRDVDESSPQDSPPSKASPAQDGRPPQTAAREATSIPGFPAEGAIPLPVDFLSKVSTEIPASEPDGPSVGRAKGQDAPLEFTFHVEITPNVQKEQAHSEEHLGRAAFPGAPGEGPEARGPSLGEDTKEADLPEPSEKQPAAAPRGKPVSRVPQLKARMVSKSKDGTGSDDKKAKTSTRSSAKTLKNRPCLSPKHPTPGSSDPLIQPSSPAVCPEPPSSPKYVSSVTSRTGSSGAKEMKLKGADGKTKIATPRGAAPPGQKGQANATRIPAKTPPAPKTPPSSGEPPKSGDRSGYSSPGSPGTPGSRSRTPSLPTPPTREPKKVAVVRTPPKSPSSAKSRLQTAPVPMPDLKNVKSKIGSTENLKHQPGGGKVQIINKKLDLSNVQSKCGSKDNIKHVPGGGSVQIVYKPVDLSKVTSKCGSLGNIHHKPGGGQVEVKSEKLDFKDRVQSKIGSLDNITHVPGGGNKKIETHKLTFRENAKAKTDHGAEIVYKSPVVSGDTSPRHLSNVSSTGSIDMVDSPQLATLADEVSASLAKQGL
For `COc1ccc(C2CNC(=O)C2)cc1OC1CCCC1` (stereo not drawn), the inhibition is 16.3%.
With `CS(=O)(=O)OCCCCOS(C)(=O)=O` the figure was -40%; with `CCC(=O)NCCC1CCc2ccc3c(c21)CCO3` (stereo not drawn), -20.8%.
With `Nc1ccc(S(=O)(=O)c2ccc(N)cc2)cc1`, the inhibition was 26.5%.
Under `CC1(C)SC2C(NC(=O)C(N)c3ccc(O)cc3)C(=O)N2C1C(=O)O` (stereo not drawn) stands -6.81%.
Under `Brc1cccc(-c2cc(-c3ccc4c(c3)OCO4)[nH]n2)c1` stands -25.9%; under `CCN1CCN(Cc2ccc(Nc3ncc(F)c(-c4cc(F)c5nc(C)n(C(C)C)c5c4)n3)nc2)CC1`, 15.2%; under `CC1=NN(c2ccccc2)C(=O)C1`, 48.4%.
Regarding `CCN(C(=O)c1c(O)c2c(Cl)cccc2n(C)c1=O)c1ccccc1`, the inhibition was 20%.
With `CCCCOc1ccc(CC(=O)NO)cc1` the figure was 16.6%; with `Cc1c(C(=O)NN2CCCCC2)nn(-c2ccc(Cl)cc2Cl)c1-c1ccc(Cl)cc1`, 50.7%.
With `CN(C)CC(c1ccc(O)cc1)C1(O)CCCCC1` (stereo not drawn) the figure was 15.1%; with `C[N+](C)=c1ccc2nc3ccc(N)cc3sc-2c1`, 100% (active).
With `COc1ccc(Cc2cnc(N)nc2N)cc1OC` the figure was 37.1%; with `CC1COc2c(N3CCN(C)CC3)c(F)cc3c(=O)c(C(=O)O)cn1c23` (stereo not drawn), -27.6%; with `Cn1cnc2c(F)c(Nc3ccc(Br)cc3Cl)c(C(=O)NOCCO)cc21`, -4.66%.
Consider `OC(c1cc(C(F)(F)F)nc2c(C(F)(F)F)cccc12)C1CCCCN1` (stereo not drawn), for which the inhibition is 66.4%.
Take `O=c1c(O)c(-c2cc(O)c(O)c(O)c2)oc2cc(O)cc(O)c12`: the inhibition is 95.3%.
In the case of `O=C(CCCCCCC(=O)Nc1ccccc1)NO`, the inhibition is -65.2%.
As to `O=NN(CCCl)C(=O)NC1CCCCC1`, the inhibition was 14.1%.
Under `NS(=O)(=O)Cc1noc2ccccc12` stands 18.2%.
Under `C#CCC(Cc1cnc2nc(N)nc(N)c2n1)c1ccc(C(=O)NC(CCC(=O)O)C(=O)O)cc1` (stereo not drawn) stands -3.35%; under `NC(=O)NO`, -49.7%.
With `Oc1cc(O)c2c(c1)OC(c1ccc(O)c(O)c1)C(O)C2` (stereo not drawn) the figure was 88.6%; with `CCc1cc(C(N)=S)ccn1`, 40.9%; with `O=C(OC1CC2CCC(C1)[N+]21CCCC1)C(O)(c1ccccc1)c1ccccc1` (stereo not drawn), 16.5%.
As for `CC(C)(C)c1cc(C(C)(C)C)c(NC(=O)c2c[nH]c3ccccc3c2=O)cc1O`, the inhibition was -88.7%.
With `CC(C)(Sc1cc(C(C)(C)C)c(O)c(C(C)(C)C)c1)Sc1cc(C(C)(C)C)c(O)c(C(C)(C)C)c1` the figure was 23%; with `CCc1cc2c(cc1N1CCC(N3CCOCC3)CC1)C(C)(C)c1[nH]c3cc(C#N)ccc3c1C2=O`, -7.3%; with `Nc1c(N=Nc2ccc(-c3ccc(N=Nc4cc(S(=O)(=O)O)c5ccccc5c4N)cc3)cc2)cc(S(=O)(=O)O)c2ccccc12`, 100% (active).
Turning to `CCC1=CC2CN(C1)Cc1c([nH]c3ccccc13)C(C(=O)OC)(c1cc3c(cc1OC)N(C)C1C(O)(C(=O)OC)C(OC(C)=O)C4(CC)C=CCN5CCC31C54)C2` (stereo not drawn), the inhibition is 27%.
With `C#Cc1cccc(Nc2ncnc3cc4c(cc23)OCCOCCOCCO4)c1` the figure was -14.6%; with `CCC(C(=O)O)c1ccc(N2Cc3ccccc3C2=O)cc1` (stereo not drawn), 26.9%.
